Assay results: ChEMBL document CHEMBL3988442, “University of Dundee, Small-Polar-MMV Screening Library” (2021)

molecular target: AMP-activated protein kinase, AMPK (Homo sapiens) (UniProt P54646+O43741+P54619+Q9UGJ0+Q9Y478+Q13131+Q9UGI9); experiment: AMP-dependent Kinase enzyme assay. An in vitro enzyme assay that detects ADP turnover that is directly proportional to AMPK activity. This uses naive AMPK that is activated during the assay with MK-8722; assay type: functional; parameters: scale not given: direction of the effect not stated beside the values; conditions: 30 µM

| SMILES | Percent Effect [%] |
| --- | --- |
| Cc1ccc(S(=O)(=O)Cc2nnc(C)n2C)cc1 | 6.55 |
| COCCNC(=O)NCc1ccc(-n2ccc(C(F)(F)F)n2)cc1 | -8.71 |
| N#Cc1ccc(SCCC(=O)Nc2ccc(CC(N)=O)cc2)cc1 | 0.314 |
| NC(=O)C1CCN(c2ncccc2C(=O)N2CCc3ccccc32)C1 (stereo not given) | 2.58 |
| O=C(NCCn1ccnc1-c1cc2n(n1)CCCNC2)c1ccncc1 | 0.773 |
| COc1cccc(Cn2ncnc2CCC(C)N2CCN(C)CC2)c1 (stereo not given) | -1.98 |
| Cc1cccc(C(C(=O)NC(C)(C)CN2CCCC2)N(C)C)c1 (stereo not given) | -15.9 |
| CC(C)C(NC(=O)C1CCCC1)c1cc(O)nc(-c2cccnc2)n1 (stereo not given) | 0.00151 |
| COc1ncc(NCc2cccc(C#N)c2)cc1C(N)=O | 8.6 |
| COCCC(=O)N1CCCC(CCC(=O)NCc2cccc(OC)c2)C1 (stereo not given) | 14.2 |
| CCc1noc(CN2CCN(C(=O)OC(C)(C)C)C(C)C2)n1 (stereo not given) | 6.06 |
| N#Cc1c(N)nc2c(c1-c1c[nH]nc1C1CCCCC1)COCC2 | 42.5 |
| CCc1nnc(CNC(=O)CCC2CCCCN2C)s1 (stereo not given) | -10.9 |
| CC(NC(=O)NC1CCN(Cc2ccncc2)CC1)c1ccc(F)cc1 (stereo not given) | 7.79 |
| Cc1cc(CN2CCN(S(=O)(=O)c3c(C)c(Cl)cc(C)c3Cl)CC2)on1 | -3.43 |
| Cc1ccc(C)c(CC(=O)NC2CCS(=O)(=O)CC2)c1 | -4.86 |
| CC(Oc1cccc(Cl)c1)C(=O)Nc1cnn(CC(=O)NC2CC2)c1 (stereo not given) | 1.4 |
| COCCN1C[C@H]2CC[C@@H]1CN(C(=O)CCc1c(C)nn(C)c1C)C2 | -4.69 |
| CCC(c1ccc(F)cc1F)S(=O)(=O)CCO (stereo not given) | -2.09 |
| CC(C)(C)c1noc(CCCC(=O)N2CCNC(=O)CC2)n1 | -2.76 |
